TDP1 cell CPT: growth inhibition of DT40 Tdp1-/-;hTDP1 cells with camptothecin (screen for TDP1 inhibitors); AID 686979; 12% of 420,000 active; chicken DT40 Tdp1-/-;hTDP1 cells + 20 nM CPT, ATP luminescence, 48 h; Potency, µM (highest dose often 46.2 µM), most hits filed as inhibitors; also: nearly all actives have a fitted effect of over 55% in size
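Chicken DT40 Tdp1-/- cells stably complemented with human TDP1 were seeded at 400 cells/well in medium containing 20 nM camptothecin, exposed to pin-transferred compounds, and grown at 37 °C for at least 48 hr. Viability was read as ATP luminescence.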
DT40 TDP1 no CPT: qHTS for Inhibitors of human tyrosyl-DNA phosphodiesterase 1 (TDP1): qHTS in cells in absence of CPT. DT40 Tdp1-/- hTDP1 cells, no CPT, ATP luminescence, 48 h. Potency, µM (series often up to 46.2 µM), actives largely listed as inhibitors. 15% of 420,000 active; also: nearly all actives have a fitted effect of over 55% in size
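Stably hTDP1-transfected Tdp1-null chicken DT40 cells were treated with library compounds minus camptothecin and grown for at least 48 hr at 37 °C, after which cellular ATP was quantified by luminescence.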
TDP1 inh: blocks human tyrosyl-DNA phosphodiesterase 1; 0.28% of 350,000 active; Q9NUW8; recombinant TDP1, AlphaScreen DNA substrate cleavage; AID 485290; Potency, µM (titrated, usually from 130 µM), usual class: inhibitors; also: nearly all actives have a fitted effect of over 40% in size
Target sequence (Q9NUW8 whole entry, looked up): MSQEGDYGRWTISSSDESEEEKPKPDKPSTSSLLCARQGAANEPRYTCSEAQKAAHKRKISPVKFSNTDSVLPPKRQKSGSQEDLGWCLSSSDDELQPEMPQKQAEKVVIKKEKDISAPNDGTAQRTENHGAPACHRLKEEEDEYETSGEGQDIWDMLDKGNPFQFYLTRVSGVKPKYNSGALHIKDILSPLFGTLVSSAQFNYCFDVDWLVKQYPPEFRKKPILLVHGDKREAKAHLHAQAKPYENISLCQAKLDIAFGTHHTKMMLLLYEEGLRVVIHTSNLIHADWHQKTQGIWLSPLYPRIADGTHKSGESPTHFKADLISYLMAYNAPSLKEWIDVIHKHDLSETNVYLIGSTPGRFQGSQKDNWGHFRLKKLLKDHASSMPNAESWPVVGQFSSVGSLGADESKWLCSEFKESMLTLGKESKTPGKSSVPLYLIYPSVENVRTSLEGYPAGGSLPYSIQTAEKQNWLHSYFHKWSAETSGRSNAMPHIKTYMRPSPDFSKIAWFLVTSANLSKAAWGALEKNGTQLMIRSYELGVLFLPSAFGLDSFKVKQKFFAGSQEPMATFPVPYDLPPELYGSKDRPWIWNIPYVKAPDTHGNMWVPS
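AlphaScreen read-out: signal falls as enzyme removes the 3' tyrosine-FITC from a 5'-biotinylated DNA oligo (15 nM, 5 min, RT). Enzyme was E. coli-made recombinant Tdp1 at 1 nM, exposed to compound for 15 min beforehand; beads 10 ug/ml, 10 min.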
ClpP mod: qHTS Assay for Activators of ClpP. Potency, µM (titrated, usually from 57.5 µM). ATP-dependent Clp protease proteolytic subunit (Bacillus subtilis (strain 168)), P80244. 1.9% of 340,000 active. purified B. subtilis ClpP, FRET peptide cleavage, 20 min; active = well fitted falling curve with a large enough effect; inconclusive = small, poorly fitted or top-dose-only effect; inactive = no such curve, though single readings can be large or run the other way; also: the source files actives as falling curves though it sought activators and does not explain the sign; nearly all actives have a fitted effect of over 65% in size
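Buffer: 100 mM Tris/HCl pH8, 100 mM KCl, 0.05% low protease BSA, 2.5% glycerol, 0.01% Tween-20. ClpP 10 microg/mL final; 20 min RT; delta FRET normalized to ADEP and DMSO controls.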
Hits are given with their value; - = inactive; ? = inconclusive; . = no result shown. Compounds with a hit are over-represented: about 17% of the library has one in this group of screens. Unless noted, calls follow the shape of the dose curve; as a rule, active = well fitted curve in the direction sought with a large enough effect; inconclusive = small, poorly fitted or top-dose-only effect, or another doubt; inactive = no such curve, though single readings can be large; an effect the other way counts as inactive or inconclusive.

SMILES | TDP1 cell CPT | DT40 TDP1 no CPT | TDP1 inh | ClpP mod
COc1ccc(Cn2c(SCc3ccc(C(=O)NCCc4ccccc4)cc3)nc3cccnc32)cc1 | ? | ? | - | -
OC(CNCc1ccc(F)cc1)(c1ccccc1)c1ccc(F)cc1 (stereo not given) | ? | ? | - | -
O=C1CCN(CCc2ccccc2)CCN1[C@H](CO)c1ccccc1 | - | - | . | -
COc1ccc(-c2nc3ccccn3c2Nc2ccccc2C)cc1 | 11µM | ? | - | -
COC(=O)C[C@@H]1CC[C@@H](NC(C)=O)[C@@H](CO)O1 | - | - | . | -
COc1ccccc1NC(=O)CN1CCN(c2ccc(Cl)cc2)CC1 | 21µM | 16µM | - | -
Cc1ccc(Cn2cnc3ccccc32)cc1 | 15µM | 21µM | - | -
COc1ccc(-c2sc3cc4c(cc3c2C#CC2(N)CCCCC2)OCO4)cc1 | 8.2µM | 12µM | - | -
CCCCCOC(=O)c1ccc(OC(=O)c2sc3ncn(Cc4cccc(F)c4)c(=O)c3c2C)cc1 | - | - | - | -
O=C(Nc1ccc2c(c1)N(C1CCCC1)C(=O)c1ccccc1S2)c1ccc(F)cc1 | 23µM | ? | - | ?
O=C(Cc1csc2nc(-c3ccc(F)cc3)cn12)NCc1ccccc1 | 16µM | ? | - | -
COC(=O)c1ccc(OCC(O)CN2CCc3cc(OC)c(OC)cc3C2c2ccccc2)cc1 (stereo not given) | 5.8µM | 5.8µM | - | .
O=C(NCCc1ccc(Cl)cc1)c1cc(-c2ccccn2)nc2ccccc12 | ? | ? | - | -
N#Cc1c(N2CCOCC2)nsc1-c1ccccc1 | - | - | - | -
O=C(NCCN1C(=O)S/C(=C\c2ccccc2F)C1=O)C1CCCN1C(=O)c1cccs1 (stereo not given) | - | - | - | -
CC(=O)c1ccccc1Oc1ncnc(N)c1[N+](=O)[O-] | - | - | . | -
O=C(/C=C/c1ccco1)Nc1ccc(-c2nc3ccccc3[nH]2)cc1 | - | ? | ? | -
c1ccc(COc2ccc(OCCCCN3CCCC3)cc2)cc1 | ? | 23.1µM | - | -
COc1cccc(CNC(=O)c2cc3c(=O)n(C)c4ccccc4c3n2C)c1 | - | ? | - | -
CCC1(C)Cc2c(sc3nc(SC)n(Cc4ccccc4)c(=O)c23)CO1 (stereo not given) | 13µM | 13µM | - | -
O=C(c1cnn2c(C(F)F)cc(-c3ccccc3)nc12)N1CCOCC1 | - | - | - | -
CC(=O)Nc1ccc(NS(=O)(=O)c2ccc3c(c2)CC(C)N3C(=O)C2CCC2)cc1 (stereo not given) | ? | ? | - | -
O=C(N=C1c2ccccc2CN1c1ccccc1)c1cccc([N+](=O)[O-])c1 | - | 12µM | - | -
Nc1nc(NC2CC2)c2ncn([C@@H]3C=C[C@@H](CO)C3)c2n1 | 11.9µM | 15µM | . | .
O=C(CSc1n[nH]c(-c2cccnc2)n1)Nc1ccccc1C(F)(F)F | - | - | - | .
SMILES | TDP1 cell CPT | DT40 TDP1 no CPT | TDP1 inh | ClpP mod
CN(C)C(=O)c1ccc(-c2cncnc2-n2ccnc2)cc1 | - | - | . | .
CCCC1NC(=O)c2cc3ccccc3cc2-n2c1nc1ccc(F)cc1c2=O (stereo not given) | ? | 21µM | . | -
O=[N+]([O-])c1ccc(N2CCN(Cc3ccncc3)CC2)cc1 | ? | 18µM | - | -
COc1ccc(NC(=S)N2CCN(Cc3ccccc3)CC2)cc1 | - | ? | - | .
CCOC(=O)[C@]12CCC=C1N(Cc1ccccc1)C(=O)[C@H](CC(=O)NCc1cccc(C(F)(F)F)c1)C2 | ? | 23µM | . | -
COc1ccc(/C=C2\CC/C(=C\c3ccc(OC)c(OC)c3)C2=O)cc1OC | 16.4µM | 20.6µM | - | -
Brc1cc2ccccc2[n+](Cc2ccccc2)c1 | ? | 12µM | - | -
Cc1nn(Cc2ccc(Cl)cc2)c(=O)n1N(C)c1ncc(C(F)(F)F)cc1Cl | 21µM | 21µM | - | -
COc1ccc(CNC(=O)Cn2nc([N+](=O)[O-])c(Br)c2C)cc1OC | - | - | . | .
N#C/C(=C\c1ccc(N2CCCCC2)o1)C(N)=O | - | - | - | .
CC1(C)Cc2c(sc3nc(-c4ccccc4)n(N)c(=O)c23)CO1 | - | - | - | -
CC(C)CC(N)c1csc(Nc2ccc(C(=O)c3ccccc3)cc2)n1 (stereo not given) | ? | 16µM | . | -
COc1ccc(C(CNC(=O)c2cccc(S(=O)(=O)Nc3ccccc3OC)c2)N2CCCCC2)cc1 (stereo not given) | 18.4µM | ? | . | -
Cc1cccc(C)c1NC(=O)C(c1ccccc1)N1CCN(C/C=C/c2ccccc2)CC1 (stereo not given) | 18µM | ? | . | -
C=CCn1c(SCC(=O)c2ccc(O)c(O)c2)nnc1-c1ccc(OC)cc1 | 21µM | 16µM | . | -
CCn1c(SCC(=O)N2CCCc3ccccc32)nc2ccccc2c1=O | ? | 14.6µM | - | -
CCc1c(C2(O)CCCCC2)[nH]c2c(C(=O)OC)cc(Cl)cc12 | ? | ? | . | -
Cc1cc2ncn(S(=O)(=O)c3ccc(F)cc3)c2cc1C | - | - | . | -
CN(C(=O)c1ccco1)c1nc(-c2ccc(F)cc2)cs1 | - | - | . | -
CCCCCn1c(=O)[nH]c2cc(C(=O)NCCN3CCOCC3)ccc2c1=O | - | ? | . | 28.2µM
Cn1nc(-c2ccccc2)c(-c2ccccc2)c(C(=O)Nc2ccccc2C(N)=O)c1=O | ? | ? | - | -
O=C(Nc1ccc(Cl)cc1)c1cc(S(=O)(=O)Nc2ccccn2)ccc1Cl | ? | 16µM | . | .
CC(=O)ON(C(C)=O)S(=O)(=O)c1ccc(Cl)cc1 | - | - | - | .
Cc1ccc(S(=O)(=O)N2CCC(=O)N([C@H](COCc3ccc(Cl)cc3)Cc3ccccc3)CC2)cc1 | ? | ? | - | -
CCCCn1cc(S(=O)(=O)c2ccccc2)c(=O)c2cc(F)c(N3CCC(C)CC3)cc21 | ? | ? | - | -
SMILES | TDP1 cell CPT | DT40 TDP1 no CPT | TDP1 inh | ClpP mod
CCOc1ccc(N(CC(=O)NCC2CCCO2)S(=O)(=O)c2ccc(SC)cc2)cc1 (stereo not given) | 13µM | - | - | -
CCOc1ccc(S(=O)(=O)n2cnc3cc(C)c(C)cc32)cc1 | ? | 8.2µM | - | -
COc1c(F)c(F)c(C(=O)Nc2ccc3oc(-c4ccncc4)nc3c2)c(F)c1F | - | - | - | -
COc1ccc(Cc2nnc(SC(C)C(=O)Nc3ccc(F)cc3Cl)o2)cc1 (stereo not given) | - | - | . | -
COc1ccc(-c2nnc3sc(-c4ccccn4)nn23)cc1 | . | . | - | .
CC(C)n1cnnc1SCC(=O)NC(=O)c1ccccc1 | ? | - | . | .
